Some test systems named below: HCT-15 colon; HT29 colon; SNB-75 CNS; SNB-19 CNS; U251 CNS; PC-3 prostate; SK-MEL-5 melanoma; UACC-62 melanoma; LOX IMVI melanoma; SK-MEL-28 melanoma; SK-MEL-2 melanoma; SN12C renal; UO-31 renal; TK-10 renal; ACHN renal; CAKI-1 renal; A498 renal; CCRF-CEM leukemia; MOLT-4 leukemia.
Holding throughout (assay): NCI-60 one-dose screen, 48 h (100 = growth as untreated, 0 = no growth, -100 = all killed)
Conditions in all cases: 10 µM unless noted

Molecules are shown by their SMILES. About 83,000 compounds went through this panel and 20% of them were active in at least one assay; those are over-represented in the sample as a whole.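 Cell lines were cultured in 96-well plates, exposed to a single compound concentration, and assessed for percent growth 48 hours later.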 Unmarked numbers belong to inactive results. Calls of active or inactive are those of the source. How the source made its calls: active means growth percent below 10; inactive means the rest.

In the case of `COc1cc(C(=O)OCCCCCCCCCCC[P+](c2ccccc2)(c2ccccc2)c2ccccc2)ccc1O`, the growth is 0.0119% (active) with HCT-15 colon; 1.83% (active) with HT29 colon; -75.7% (active) with SNB-75 CNS; -54.9% (active) in the test with SNB-19 CNS; -89.8% (active) in the test with U251 CNS; -22.3% (active) with PC-3 prostate. Further, the growth is -98.1% (active) in the test on SK-MEL-5 melanoma; -16% (active) with UACC-62 melanoma; -97.7% (active) with LOX IMVI melanoma; -66.1% (active) in the test on SK-MEL-28 melanoma; -32.1% (active) in the test with SK-MEL-2 melanoma; -70.1% (active) in the test on SN12C renal. In addition, the growth in the test with UO-31 renal was -8.76% (active); in the test on TK-10 renal, 8.26% (active); in the test on ACHN renal, -1.87% (active); in the test with CAKI-1 renal, -73.2% (active); with A498 renal, -0.743% (active); in the test on CCRF-CEM leukemia, -32.3% (active). The growth in the test with MOLT-4 leukemia was -50.9% (active).
Turning to `COc1cc(NC(=O)CCl)ccc(=O)c1`, the growth is 28.6% in the test with HCT-15 colon; 70.1% in the test with HT29 colon; 72% with SNB-75 CNS; 93% in the test with SNB-19 CNS; 31.9% in the test with U251 CNS; 74.6% in the test with PC-3 prostate. For the same compound, the growth in the test on SK-MEL-5 melanoma was 75%; with UACC-62 melanoma, 57.2%; with LOX IMVI melanoma, 49.1%; in the test on SK-MEL-28 melanoma, 85.4%; in the test on SK-MEL-2 melanoma, 74.3%; in the test with SN12C renal, 71.7%. Also, the growth with UO-31 renal was 64.3%; with TK-10 renal it was 35.4%; with ACHN renal, 74.7%; in the test with CAKI-1 renal it was 31%; with A498 renal, 85.7%; in the test with MOLT-4 leukemia, 50.1%.
As for `CCN(Cc1ccccc1)c1ccc(SC#N)cc1`, the growth in the test with HCT-15 colon is 64.8%; in the test with HT29 colon, 70.5%; with SNB-75 CNS, 83.1%; with SNB-19 CNS, 90.7%; with U251 CNS, 81.5%; in the test with PC-3 prostate it was 30.5%. The growth is 93.8% in the test on SK-MEL-5 melanoma; 90.4% in the test on UACC-62 melanoma; 49.2% with LOX IMVI melanoma; 86.7% in the test with SK-MEL-28 melanoma; 104% in the test with SK-MEL-2 melanoma; 87.9% in the test on SN12C renal. Besides, the growth in the test on UO-31 renal is 32.9%; with TK-10 renal, 102%; in the test on ACHN renal, 63.5%; in the test with CAKI-1 renal, 92.6%; in the test on CCRF-CEM leukemia, 13%; in the test with MOLT-4 leukemia, 59.5%.
Consider `CCN(C(=O)c1cc2ncccc2[nH]1)[C@H]1CCC[C@@H](NCc2cccc(F)c2)C1`, for which the growth in the test with HCT-15 colon was 100%; in the test on HT29 colon, 105%; in the test on SNB-75 CNS, 88%; in the test with SNB-19 CNS, 98.7%; in the test with U251 CNS, 107%; in the test on PC-3 prostate, 102%. The growth in the test on SK-MEL-5 melanoma is 96.3%; with UACC-62 melanoma, 98%; in the test on LOX IMVI melanoma, 94.8%; with SK-MEL-28 melanoma it was 103%; in the test with SK-MEL-2 melanoma, 105%; with SN12C renal, 95.3%. Further, the growth in the test with UO-31 renal was 74.3%; in the test with TK-10 renal it was 92.6%; in the test on ACHN renal, 102%; in the test on CAKI-1 renal, 101%; in the test on CCRF-CEM leukemia it was 128%; in the test on MOLT-4 leukemia, 95.9%.
In the case of `Cc1nc(Nc2cccnc2)sc1C(=O)/C=C/c1ccc(F)cc1`, the growth with HCT-15 colon was 20.4%; in the test with HT29 colon, 8.45% (active); with SNB-75 CNS it was 2.4% (active); in the test with SNB-19 CNS it was 18.9%; in the test on U251 CNS, 12.9%; in the test with PC-3 prostate, 27.6%. In addition, the growth in the test on SK-MEL-5 melanoma was 67.6%; with UACC-62 melanoma it was 46.3%; in the test with LOX IMVI melanoma, 8.41% (active); in the test on SK-MEL-28 melanoma it was 87.6%; with SK-MEL-2 melanoma, 92.4%; in the test with SN12C renal, 5.77% (active). Moreover, the growth with UO-31 renal is 29.9%; in the test on TK-10 renal it was 54%; in the test with ACHN renal it was 38.7%; in the test on CAKI-1 renal it was 46.2%; with CCRF-CEM leukemia it was 1.27% (active); in the test with MOLT-4 leukemia it was 81.7%.
On to `CN(C)c1ccc(-c2ccc(-c3ccc(C(=N)N)cn3)o2)cc1`, for which the growth in the test on HCT-15 colon was -46.6% (active); in the test with HT29 colon, -61.5% (active); in the test with SNB-75 CNS, -85.6% (active); in the test with SNB-19 CNS, 12.7%; in the test on U251 CNS, -91.1% (active); with PC-3 prostate, 7.95% (active). The growth in the test on SK-MEL-5 melanoma was -95.8% (active); in the test with UACC-62 melanoma it was -97.9% (active); with LOX IMVI melanoma it was -94.8% (active); in the test with SK-MEL-28 melanoma, -79.6% (active); in the test on SK-MEL-2 melanoma, -85.4% (active); in the test on SN12C renal, -85.2% (active). Besides, the growth is -69.4% (active) in the test with UO-31 renal; -64.7% (active) with TK-10 renal; -83.5% (active) with ACHN renal; -72.5% (active) in the test with CAKI-1 renal; -9.83% (active) with A498 renal; -2.2% (active) with CCRF-CEM leukemia. Besides, the growth with MOLT-4 leukemia is -52.1% (active).
Take `O=C(Nc1cccc(C(F)(F)F)c1)Nc1ccc(OCc2nnc(-c3ccccc3)o2)c(F)c1`: the growth in the test on HCT-15 colon was 26.7%; with HT29 colon, 43.2%; with SNB-75 CNS, 19.2%; with SNB-19 CNS, 46.6%; in the test with U251 CNS, 29.5%; in the test with PC-3 prostate, 5.14% (active). Further, the growth with SK-MEL-5 melanoma was 56.2%; in the test with UACC-62 melanoma it was 41.4%; in the test with LOX IMVI melanoma it was 46.8%; in the test on SK-MEL-28 melanoma it was 62.5%; with SK-MEL-2 melanoma, 67.8%; in the test with SN12C renal, 52.8%. Also, the growth with UO-31 renal was 26.9%; in the test on TK-10 renal, 60.2%; in the test on ACHN renal, 6.63% (active); in the test with CAKI-1 renal it was 36.9%; with A498 renal, 43.5%; in the test on MOLT-4 leukemia it was 17%.
Turning to `COc1cccc(NC(=O)c2sc3nc4c(cc3c2N)CCCC4)c1`, the growth with HCT-15 colon is 20.8%; in the test with HT29 colon, 41.5%; in the test on SNB-75 CNS, 18.2%; in the test on SNB-19 CNS, 39.4%; in the test on U251 CNS, 19.8%; in the test with PC-3 prostate it was 19.2%. For the same compound, the growth is 26.3% in the test with SK-MEL-5 melanoma; 33.2% with UACC-62 melanoma; 40.5% with LOX IMVI melanoma; 48.9% in the test on SK-MEL-28 melanoma; 33.7% in the test on SK-MEL-2 melanoma; 58.9% with SN12C renal. Besides, the growth was 40% in the test with UO-31 renal; 55.7% with TK-10 renal; 44.2% in the test with ACHN renal; 31% in the test with CAKI-1 renal; 17.6% in the test with A498 renal; 13.6% in the test with CCRF-CEM leukemia. For the same compound, the growth in the test on MOLT-4 leukemia is 17.8%.
Take `CCOC(=O)C1=C(C)NC(=O)NC1c1ccc(OCC(=O)N/N=C/c2ccc(Cl)cc2)cc1` (stereo unspecified): the growth with HCT-15 colon is 97.5%; in the test with HT29 colon it was 94.3%; in the test on SNB-75 CNS, 79.1%; in the test on SNB-19 CNS, 89.5%; in the test on U251 CNS, 91.9%; in the test with PC-3 prostate, 89%. Moreover, the growth in the test on SK-MEL-5 melanoma was 97.1%; with UACC-62 melanoma, 87.3%; in the test on LOX IMVI melanoma it was 98.2%; with SK-MEL-28 melanoma it was 105%; in the test with SK-MEL-2 melanoma, 94.3%; in the test with SN12C renal, 97%. Further, the growth in the test on UO-31 renal was 93.7%; in the test with TK-10 renal, 99%; in the test on ACHN renal, 96.8%; in the test with CAKI-1 renal, 99.8%; with CCRF-CEM leukemia, 92.1%.
`C=CCn1c(C)nc2ccc(Nc3nc(Nc4ccc(F)cc4)nc4ccccc34)cc21`: the growth is 34.5% in the test with HCT-15 colon; 18.7% in the test with HT29 colon; 54.6% in the test with SNB-75 CNS; 96.5% with SNB-19 CNS; 59.6% in the test with U251 CNS; 42.1% with PC-3 prostate. The growth is 33.3% in the test with SK-MEL-5 melanoma; 63.2% in the test with UACC-62 melanoma; 45.3% in the test on LOX IMVI melanoma; 72% in the test with SK-MEL-28 melanoma; 58.1% with SK-MEL-2 melanoma; 66.2% with SN12C renal. Also, the growth is 37.4% in the test with UO-31 renal; 82.3% with TK-10 renal; 67.6% in the test on ACHN renal; 58.2% with CAKI-1 renal; 59.9% in the test on A498 renal; -5.55% (active) in the test on MOLT-4 leukemia.
Take `COc1cc(CCn2nnc3c(NCCCCO)ncnc32)cc(OC)c1`: the growth with HCT-15 colon is 102%; in the test on HT29 colon, 112%; in the test with SNB-75 CNS it was 84.4%; in the test with SNB-19 CNS, 106%; in the test with U251 CNS it was 99.5%; in the test with PC-3 prostate it was 88.3%. The growth was 99.1% with SK-MEL-5 melanoma; 104% in the test on UACC-62 melanoma; 102% in the test on LOX IMVI melanoma; 109% with SK-MEL-28 melanoma; 124% with SK-MEL-2 melanoma; 102% in the test on SN12C renal. Besides, the growth in the test with UO-31 renal was 86.4%; in the test on TK-10 renal, 119%; in the test with ACHN renal, 106%; in the test on CAKI-1 renal it was 92.7%; in the test on A498 renal, 89%; in the test with CCRF-CEM leukemia it was 95%. For the same compound, the growth with MOLT-4 leukemia was 112%.

The values are drawn from PubChem BioAssay (NCI).
